Measured values from PubChem BioAssay AID1159580 (chemical genetic matrix, 2015).
Where “and” joins values, the source holds several entries; their conditions need not be identical. Equal values may be shown once. The campaign covered roughly 5,500 compounds. About 2,000 (36%) were called active. Another 18% or so got no clear call; they are omitted. Rule as the data show it: active = normalized growth mostly below about 0.91 (no sharp cut-off); inconclusive = no clear call, values can overlap the other calls; inactive = mostly above about 0.92. Some of the results follow.

Assay: chemical genetic growth profiling, strain panel (AID 1159580);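 also: tested at 20 µM; growth read once vehicle control cultures reached saturation at 30 °C; 1 = growth at the plate median or of vehicle wells; lower values mean less growth of the strain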
Conditions: S. cerevisiae deletion strains, growth OD

Measured: normalized growth

Oc1cc(O)c2c(c1)O[C@H](c1ccc(O)c(O)c1)[C@@H](O)C2
inactive: locus YAL021C, strain ccr4, active compounds read low 1.03 | locus YAL026C, strain drs2, active compounds read low 1.01 | locus YAL030W, strain snc1, active compounds read low 1.01 | locus YBL061C, strain skt5, active compounds read low 1.01 | locus YBR009C, strain hhf1, active compounds read low 0.993 | locus YBR021W, strain FUR4, active compounds read low 1.05 | locus YBR023C, strain chs3, active compounds read low 1.02 | locus YBR171W, strain sec66, active compounds read low 1.01 | locus YBR229C, strain ROT2, active compounds read low 0.957 | locus YBR231C, strain swc5, active compounds read low 1.01 | locus YBR279W, strain paf1, active compounds read low 1.01 | locus YCL011C, strain gbp2, active compounds read low 1.01 | locus YCL016C, strain dcc1, active compounds read low 1.01 | locus YCL029C, strain bik1, active compounds read low 0.972 | locus YCL061C, strain MRC1, active compounds read low 1.01 | locus YCL069W, strain vba3, active compounds read low 1 | locus YCR088W, strain abp1, active compounds read low 1.01 | locus YDL005C, strain med2, active compounds read low 1.01 | locus YDL035C, strain GPR1, active compounds read low 0.985 | locus YDL040C, strain nat1, active compounds read low 1 | locus YDL074C, strain BRE1, active compounds read low 1 | locus YDL101C, strain DUN1, active compounds read low 0.979 | locus YDL185W, strain tfp1, active compounds read low 0.978 | locus YDL192W, strain arf1, active compounds read low 0.992 | locus YDR001C, strain nth1, active compounds read low 0.994 | locus YDR069C, strain doa4, active compounds read low 1.02 | locus YDR101C, strain arx1, active compounds read low 1.03 | locus YDR137W, strain rgp1, active compounds read low 1.03 | locus YDR159W, strain sac3, active compounds read low 1 | locus YDR162C, strain NBP2, active compounds read low 0.962 | locus YDR195W, strain ref2 0.972 | locus YDR297W, strain sur2, active compounds read low 1.01 | locus YDR318W, strain mcm21, active compounds read low 0.981 | locus YDR334W, strain swr1, active compounds read low 1 | locus YDR335W, strain msn5, active compounds read low 1.01 | locus YDR388W, active compounds read low 0.963 | locus YDR392W, strain spt3, active compounds read low 0.981 | locus YDR502C, strain sam2, active compounds read low 1.01 | locus YEL003W, strain gim4, active compounds read low 1.02 | locus YEL037C, strain rad23, active compounds read low 1.01 | locus YEL061C, strain CIN8 (second series), active compounds read low 1 | locus YEL061C, strain CIN8, active compounds read low 0.988 | locus YER015W, strain faa2, active compounds read low 1 | locus YER016W, strain bim1, active compounds read low 0.997 | locus YER110C, active compounds read low 0.98 | locus YER111C, strain swi4, active compounds read low 0.988 | locus YER155C, strain BEM2 (second series), active compounds read low 1.01 | locus YER155C, strain BEM2, active compounds read low 0.991 | locus YER167W, strain BCK2, active compounds read low 0.994 | locus YFR010W, strain ubp6, active compounds read low 1.02 | locus YGL078C, strain dbp3, active compounds read low 0.99 | locus YGL086W, strain mad1, active compounds read low 1.04 | locus YGL167C, strain pmr1, active compounds read low 1.01 | locus YGL173C, strain kem1, active compounds read low 1.01 | locus YGL227W, strain vid30, active compounds read low 1 | locus YGL240W, strain doc1, active compounds read low 1.01 | locus YGL248W, strain PDE1, active compounds read low 0.988 | locus YGL253W, strain hxk2, active compounds read low 1.01 | locus YGR078C, strain PAC10, active compounds read low 0.976 | locus YGR135W, strain pre9, active compounds read low 0.966 | locus YGR252W, strain gcn5, active compounds read low 0.947 | locus YHR013C, strain ard1, active compounds read low 0.984 | locus YHR027C, strain rpn1, active compounds read low 1.01 | locus YHR030C, strain SLT2, active compounds read low 0.996 and 0.983 | locus YHR079C, strain IRE1 (second series), active compounds read low 0.979 | locus YHR079C, strain IRE1, active compounds read low 0.974 | locus YHR094C, strain hxt1, active compounds read low 0.972 | locus YHR129C, strain ARP1, active compounds read low 0.998 | locus YHR142W, strain chs7, active compounds read low 1.03 | locus YHR200W, strain rpn10, active compounds read low 0.975 | locus YIL066C, strain RNR3, active compounds read low 0.992 | locus YIL073C, strain SPO22, active compounds read low 1.02 | locus YIL125W, strain kgd1, active compounds read low 1 | locus YIR030C, strain dcg1, active compounds read low 0.994 | locus YJL092W, strain hpr5, active compounds read low 1 | locus YJL095W, strain BCK1 (second series), active compounds read low 1 | locus YJL095W, strain BCK1, active compounds read low 0.977 and 0.984 | locus YJL115W, strain asf1, active compounds read low 1 | locus YJL129C, strain trk1, active compounds read low 1.01 | locus YJL134W, strain LCB3, active compounds read low 0.989 | locus YJL154C, strain vps35, active compounds read low 1 | locus YJL164C, strain tpk1, active compounds read low 1.01 | locus YJL166W, strain qcr8, active compounds read low 1.02 | locus YJL168C, strain set2, active compounds read low 0.99 | locus YJL187C, strain SWE1 (second series), active compounds read low 0.971 | locus YJL187C, strain SWE1, active compounds read low 1.01 | locus YJR043C, strain POL32, active compounds read low 1.01
